Screening results (PubChem BioAssay)
Most compounds without a hit are left out; they make up all but 17% or so of the library.
TDP1 cell noCPT – qHTS for Inhibitors of human tyrosyl-DNA phosphodiesterase 1 (TDP1): qHTS in cells in absence of CPT; DT40 Tdp1-/- hTDP1 cells, no CPT, ATP luminescence, 48 h; Potency, µM (titrated, usually from 46.2 µM), usual class: inhibitors; actives 15% (n = 420,000); further: nearly all actives have a fitted effect of over 55% in size
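A cellular qHTS used chicken DT40 cells lacking endogenous Tdp1 but carrying stably transfected human TDP1. Compounds were applied without camptothecin, and cell growth kinetics were judged by ATP-dependent luminescence after ≥48 hr.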
TGFb SMAD3 inh – blocks TGF-b signaling; HepG2 CAGA-GFP TGF-b/SMAD3 reporter, GFP fluorescence, 18 h; TGF-beta stimulated, 500 pg/mL final; Potency, µM (series often up to 46.1 µM), usual class: inhibitors; actives 1.2% (n = 410,000); further: nearly all actives have a fitted effect of over 65% in size
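Inhibition was scored as loss of TGF-beta-induced (500 pg/mL final, 18 hours, 37 degrees C) GFP in HEPG2 cells carrying a CAGA-GFP reporter, in DMEM with 1% FBS. Well GFP was summed per cell; Activity was normalised to unstimulated and stimulated DMSO wells, then concentration-response fitting.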
HT1080 IDH1KD tx – toxicity to HT-1080 IDH1 knockdown cells (counter line). actives 2% (n = 360,000). HT-1080 IDH1 knockdown viability, ATP luminescence, 48 h. Potency, µM (series often up to 46.1 µM), hits mostly cytotoxic
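IDH1KD HT-1080 cells, 750/well, RPMI + 5% FBS; compound pinned after 2 h settling; 48 h, 37 °C; CellTiter-Glo luminescence; % activity normalised to DMSO and no-cell wells; curves fitted, classed by r2 and efficacy.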
TDP1 cell CPT – DT40-hTDP1 cell growth loss with CPT; chicken DT40 Tdp1-/-;hTDP1 cells + 20 nM CPT, ATP luminescence, 48 h; Potency, µM (series often up to 46.2 µM), hits mostly inhibitors; actives 12% (n = 420,000); AID 686979; further: nearly all actives have a fitted effect of over 55% in size
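Cell growth measured by CellTiter-Glo luminescence after a minimum 48 h, 37 C compound exposure with 20 nM CPT in Tdp1-knockout DT40 cells stably expressing hTDP1, seeded 400/well; qHTS titration format.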
HepG2 tox – kills HepG2 cells in TGF-b inhibitor counter-screen. HepG2 CAGA-GFP viability, ATP luminescence, 18 h. Potency, µM (series often up to 46.1 µM), hits mostly cytotoxic. actives 0.76% (n = 410,000)
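HepG2 CAGA-GFP cells (1000/well, DMEM with 1% FBS) received compound, then TGF-beta at 500 pg/mL final, and were incubated 18 hours at 37 degrees C. Viability was read by CellTiter-Glo luminescence. Media-only wells were set as complete cell-killing and DMSO as no toxicity.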
HT1080NT lethal – kills 2HG-producing HT-1080-NT fibrosarcoma cells | HT-1080-NT fibrosarcoma viability, CellTiter-Glo ATP luminescence, 48 h | Potency, µM (titrated, usually from 46.1 µM), actives largely listed as cytotoxic | actives 1.6% (n = 360,000);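 further: NT is the 2HG producing partner of a matched IDH1 knockdown line; nearly all actives have a fitted effect of over 55% in size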
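Read-out is CellTiter-Glo luminescence after 10 minutes at room temperature, following 48 hours' compound treatment of HT-1080-NT cells (750 cells/well, RPMI, 5% FBS, 37 degrees C).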
Each line names hits and unclear results; the compound was inactive in the other large screens. The call rests on the fitted dose curve; in most records, active means well fitted curve in the direction sought with a large enough effect; inconclusive means small, poorly fitted or top-dose-only effect, or another doubt; inactive means no such curve, though single readings can be large; an effect the other way counts as inactive or inconclusive.

CC(C)(C)NS(=O)(=O)c1cnc(Cl)c(Cl)c1	TDP1 cell noCPT inconclusive
Clc1ccccc1Cn1c(/C=C/c2ccco2)nc2ccccc21	TDP1 cell noCPT inconclusive, TGFb SMAD3 inh inconclusive, HT1080 IDH1KD tx 23µM, TDP1 cell CPT inconclusive, HT1080NT lethal inconclusive
Cc1[nH]c2ccc(C(=O)Nc3ccncc3)cc2c1C	TDP1 cell noCPT 12µM, TDP1 cell CPT 13µM
CN(C)CC(C)(C)CNC(=O)CC1C(=O)NCCN1Cc1ccc(-c2ccccc2)cc1 (stereo unspecified)	none
O=C(NCc1cccs1)C1CC(c2ccccc2O)=NO1 (stereo unspecified)	TDP1 cell noCPT inconclusive, TDP1 cell CPT 21µM
COCCCn1c(=N)c(C(=O)NCC2CCCO2)cc2c(=O)n3cccc(C)c3nc21 (stereo unspecified)	TDP1 cell noCPT inconclusive
Cc1cccc2sc(N(CCCN(C)C)C(=O)c3ccc4ncsc4c3)nc12	TDP1 cell noCPT inconclusive, TGFb SMAD3 inh inconclusive, TDP1 cell CPT inconclusive
Cc1cccc(CN2C3=NCCCN3c3ccccc32)c1	TDP1 cell noCPT 15µM, HT1080 IDH1KD tx inconclusive, TDP1 cell CPT 21µM, HT1080NT lethal inconclusive
Cc1cccc(NC(=O)C2(c3ccccc3)CC2(Cl)Cl)c1 (stereo unspecified)	none
Cc1cc(=O)n(CC(=O)Nc2ccc(Cl)c(Cl)c2)c(-n2nc(C)cc2C)n1	TDP1 cell noCPT 16.4µM, TDP1 cell CPT inconclusive (no result: HT1080 IDH1KD tx, HT1080NT lethal)
CCN(CC)C(=O)CC(c1ccc(OC)cc1)c1c(OC)cc(OC)c2c(-c3ccccc3)cc(=O)oc12 (stereo unspecified)	TGFb SMAD3 inh inconclusive (no result: TDP1 cell noCPT, HT1080 IDH1KD tx, TDP1 cell CPT, HT1080NT lethal)
COc1ccccc1-c1cncnc1-n1ccnc1	none (no result: TGFb SMAD3 inh, HT1080 IDH1KD tx, HepG2 tox, HT1080NT lethal)
N#Cc1ccc(C(=O)CSc2n[nH]c(=O)n2-c2cccnc2)cc1	TDP1 cell noCPT inconclusive
COc1ccccc1N(C)S(=O)(=O)c1ccc(C(=O)Nc2cc(OC)c(OC)c(OC)c2)cc1	TDP1 cell noCPT 12µM, TDP1 cell CPT 16µM
CCN(CC)c1ccc(NC(=O)c2cccnc2)c(C)c1	TDP1 cell noCPT inconclusive, TDP1 cell CPT inconclusive
Cc1onc(-c2ccccc2Cl)c1C(=O)N/N=C(\N)COc1ccc(Cl)cc1	TDP1 cell noCPT 13µM, TGFb SMAD3 inh inconclusive, HT1080 IDH1KD tx inconclusive, TDP1 cell CPT 23µM
C#CC[N+]1(CC#Cc2cccc3ccccc23)CCOCC1	TDP1 cell noCPT inconclusive, TDP1 cell CPT inconclusive
COc1ccc(NC2CCCN(C(=O)CCCn3cncn3)C2)cc1OC (stereo unspecified)	none
COc1ccc(-c2cc(C(=O)Nc3ccc(OC)c(OC)c3)[nH]n2)c(C)c1	TDP1 cell noCPT inconclusive, TDP1 cell CPT inconclusive
C=CCc1cccc(/C=N/NC(=O)CNc2ccccc2OC)c1O	TDP1 cell noCPT 21µM, TGFb SMAD3 inh 13µM, HT1080 IDH1KD tx 18µM, TDP1 cell CPT inconclusive, HT1080NT lethal inconclusive
CCC(C)NC(=O)c1c(-c2ccccc2)c(-c2ccccc2)nn(C)c1=O (stereo unspecified)	TGFb SMAD3 inh inconclusive (no result: HT1080 IDH1KD tx, HT1080NT lethal)
CCCn1c(CCl)nc2cc(S(=O)(=O)N3CCOCC3)ccc21	none
CC(C)c1cccc(C(C)C)c1NC(=O)OC1CCCCC1	TDP1 cell noCPT inconclusive, TDP1 cell CPT inconclusive
OC(c1ccc(F)c(F)c1)c1ncc(-c2ccc(F)cc2)[nH]1 (stereo unspecified)	TDP1 cell CPT inconclusive
O=C1C(Cl)=C(NCCc2ccccc2)C(=O)N1CCc1ccccc1	none
Nc1ccc2c(c1)-c1ccc(F)cc1C2=O	TDP1 cell noCPT inconclusive, TDP1 cell CPT inconclusive
O=C(c1cc(-c2ccccc2)nc2ccccc12)N1CCN(c2ccccc2O)CC1	TDP1 cell noCPT 18.4µM, HT1080 IDH1KD tx inconclusive, TDP1 cell CPT 16.4µM
O=C(c1ccco1)N1N=C(c2ccc(Br)cc2)CC1c1ccco1 (stereo unspecified)	TDP1 cell noCPT 5.17µM, TDP1 cell CPT 8.2µM
Clc1cnc2nc(SC/C=C/c3ccccc3)[nH]c2c1	none
COCCSc1nnc(NC(=O)C2CC(=O)N(C3CCCC3)C2)s1 (stereo unspecified)	none
Cc1cccc(N2CCN(C(=O)N3CCOCC3)CC2)c1C	TDP1 cell noCPT 21µM, HT1080 IDH1KD tx inconclusive, TDP1 cell CPT inconclusive, HT1080NT lethal 16µM
O=C(c1ccc2ncsc2c1)N1CCN(c2nc3ccccc3s2)CC1	TDP1 cell noCPT 15µM, TDP1 cell CPT inconclusive, HT1080NT lethal inconclusive
COc1ccc(C(=O)C(=O)N2CCC(Cc3ccccc3)CC2)cc1OC	TDP1 cell noCPT 21µM, TDP1 cell CPT inconclusive (no result: TGFb SMAD3 inh, HepG2 tox)
CC(=O)C1=C(c2ccccc2)N(C(C)=O)n2c(nnc2C2CCCCC2)S1	TDP1 cell noCPT 4.6µM, TGFb SMAD3 inh 11µM, TDP1 cell CPT inconclusive, HepG2 tox 11µM (no result: HT1080 IDH1KD tx, HT1080NT lethal)
CC(CC(c1ccccc1)N1CCc2ccccc2C1)=NO (stereo unspecified)	TDP1 cell noCPT 18µM, TDP1 cell CPT inconclusive
Cc1cccc(N2CCN(C(=O)c3ccc(-n4cncn4)c([N+](=O)[O-])c3)CC2)c1C	TGFb SMAD3 inh inconclusive, TDP1 cell CPT 20.6µM
COc1cc(C(=O)N2CCN(c3cc(Cl)ccc3Cl)CC2)cc(OC)c1OC	TDP1 cell noCPT 0.41µM, TGFb SMAD3 inh inconclusive, HT1080 IDH1KD tx 0.65µM, TDP1 cell CPT 0.52µM, HT1080NT lethal 1.3µM
COc1ccc(CNC(=O)c2ccc(NC(=O)C3=CSCCO3)cc2)cc1	TDP1 cell CPT inconclusive
Cc1cccc(C)c1OCC(=O)N(Cc1ccc(Cl)cc1)CC1CCCO1 (stereo unspecified)	TDP1 cell noCPT inconclusive, TGFb SMAD3 inh inconclusive, TDP1 cell CPT inconclusive (no result: HT1080 IDH1KD tx, HT1080NT lethal)
O=C(COc1ccc(Cl)cc1)Nc1ccc(C(=O)OCc2cc(=O)n3ccsc3n2)cc1	TDP1 cell noCPT inconclusive, TGFb SMAD3 inh inconclusive, TDP1 cell CPT 15µM (no result: HT1080 IDH1KD tx, HT1080NT lethal)
COc1cc(NC(=O)C2CCN(S(=O)(=O)c3c(C)noc3/C=C/c3c(C)cc(C)cc3C)CC2)cc(OC)c1	TGFb SMAD3 inh inconclusive, TDP1 cell CPT 13µM (no result: HT1080 IDH1KD tx, HT1080NT lethal)
COC1=C(OC)C(=O)c2ccccc2C1=O	TDP1 cell noCPT 8.9µM, HT1080 IDH1KD tx inconclusive, TDP1 cell CPT 7.9µM, HT1080NT lethal inconclusive (no result: TGFb SMAD3 inh, HepG2 tox)
CC(C)Oc1cccc(NC(=O)C2CCN(S(=O)(=O)Cc3ccccc3)CC2)c1	TDP1 cell noCPT inconclusive, TDP1 cell CPT 13µM (no result: HT1080 IDH1KD tx, HT1080NT lethal)
CCOc1ccc(CCNC(=O)Cn2nnc(-c3ccc(OC)c(OC)c3)n2)cc1OCC	TDP1 cell noCPT inconclusive, TDP1 cell CPT inconclusive (no result: HT1080 IDH1KD tx, HT1080NT lethal)
CCCn1c(=O)[nH]c(=O)c2c1nc(-c1ccc(OC(F)(F)C(F)C(F)(F)F)cc1)n2CCOC (stereo unspecified)	TDP1 cell noCPT 16µM, TDP1 cell CPT inconclusive
